# In all, about 360,000 compounds went through this assay and about 25,000 (6.9%) were called active. Inconclusive results (about 9%) are left out. For the sample, actives were picked, then their nearest neighbours and some compounds at random. A number with no mark means an inactive call. Calls come from the whole dose curve; as a rule, active = well fitted inhibition curve with a large enough effect; inconclusive = small, poorly fitted or top-dose-only effect; inactive = flat fitted curve, though single readings scatter.
# Target: Luciferin 4-monooxygenase (Photinus pyralis) (UniProt P08659)
# Assay: qHTS profiling assay for firefly luciferase inhibitor/activator using purifed enzyme and Km concentrations of substrates (counterscreen for miR-21 project); note: nearly all actives have a fitted effect of over 55% in size;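 for activity change, negative = inhibition: plate controls were vehicle for no effect and reference inhibitor for full effect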
# Details: purified FLuc, luminescence inhibition; series mostly up to 57.5 µM; activity change, negative = inhibition: at the top concentration
# Outline: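 Purified P. pyralis luciferase, 10 nM final, with Km-level 10 uM D-luciferin and 10 uM ATP in 50 mM Tris acetate pH 7.5, 10 mM Mg acetate, 0.01% Tween-20, 0.05% BSA; 6-point qHTS titration about 60 µM downward; luminescence read.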
# Potency is the fitted concentration of half-maximal effect.
# Chain of Luciferin 4-monooxygenase (Photinus pyralis) (P08659 whole entry, looked up): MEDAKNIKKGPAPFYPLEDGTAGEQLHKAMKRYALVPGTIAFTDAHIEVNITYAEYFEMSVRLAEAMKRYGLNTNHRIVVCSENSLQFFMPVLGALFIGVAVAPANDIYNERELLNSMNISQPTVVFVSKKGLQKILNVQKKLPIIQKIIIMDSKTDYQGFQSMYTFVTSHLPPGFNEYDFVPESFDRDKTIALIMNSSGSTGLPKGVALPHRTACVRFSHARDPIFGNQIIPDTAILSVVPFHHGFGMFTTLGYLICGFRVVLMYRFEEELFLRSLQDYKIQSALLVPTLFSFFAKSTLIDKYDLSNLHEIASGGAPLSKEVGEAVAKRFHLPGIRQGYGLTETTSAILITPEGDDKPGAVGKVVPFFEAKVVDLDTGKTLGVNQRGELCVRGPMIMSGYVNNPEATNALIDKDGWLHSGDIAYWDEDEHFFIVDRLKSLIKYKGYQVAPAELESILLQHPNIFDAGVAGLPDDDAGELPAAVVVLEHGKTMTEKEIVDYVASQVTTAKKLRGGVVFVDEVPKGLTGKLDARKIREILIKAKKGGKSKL
Compound,"activity change, negative = inhibition",Potency
COc1cc(OC)cc(C(=O)OCC(=O)Nc2sccc2C(N)=O)c1,,15.1 µM (active)
O=C(Nc1ccc(C(=O)OCc2cc(=O)n3nc(C4CC4)sc3n2)cc1)c1ccc(F)cc1,-0.0489%,
CCc1nc2ccccc2c(C(=O)OC2CCCCC2=O)c1C (configuration not stated),-1.89%,
CCCCN(CC)C(=S)Nc1ccc2nc3n(c(=O)c2c1)CCCCC3,3.88%,
COc1ccccc1OCc1ccc(C(=O)N2CCN(C)CC2)o1,3.42%,
Oc1ccc(C2Nc3cccc4cccc(c34)N2)cc1,,16.9 µM (active)
COc1ccc(CC(=O)NCCc2sc3nc(-c4ccc(OC)cc4)nn3c2C)cc1,-16.1%,
O=C(Nc1ccccc1C(=O)NCC1CCCO1)c1ccccc1F (configuration not stated),-2.21%,
CCOc1ccc(N2CC(C)Cn3c2nc2c3c(=O)n(Cc3c(F)cccc3Cl)c(=O)n2C)cc1 (configuration not stated),-2.6%,
CS(=O)(=O)c1ccc(C(=O)OCC(=O)NNC(=O)COc2ccc(Cl)cc2)cc1,3.41%,
CCOc1ccc(NC(=O)c2cc(C)nc3ccccc23)cc1,-13.3%,
CC(Oc1ccccc1[N+](=O)[O-])C(=O)N/N=C/c1ccoc1 (configuration not stated),2.82%,
Cc1oc(C)c(C(=O)NCCCC(=O)O)c1C(=O)NCCCC(=O)O,-0.349%,
O=C(CN1C2CCC1CC(NC(=O)C1CC1)C2)NCc1ccccc1 (configuration not stated),-0.129%,
Cc1cccc(Cc2c(C)nc3nc(SCc4ccccc4Cl)nn3c2C)c1,1.37%,
Cn1c(=O)c2c(-c3cccc(Br)c3)c(C#N)c(N)nc2n(C)c1=O,-1.7%,
COc1ccc(/C=C/C(=O)c2ccc(OC)cc2O)cc1,,7.57 µM (active)
COc1ccccc1CNCc1ccc(C(=O)O)s1,2.57%,
COc1ccc(CCNC(=O)CCCCn2c(=O)c3ccccc3n(Cc3ccccc3C)c2=O)cc1OC,-1.31%,
O=C(c1ccc(CSc2ccccc2)cc1)N1CCCCCC1,,23.9 µM (active)
NS(=O)(=O)c1ccc2nc(NC(=O)CS(=O)(=O)c3ccc(F)cc3)sc2c1,-8.95%,
CCCNC(=O)c1c(Cl)cnn1-c1ccc(C)cc1,,9.53 µM (active)
Cc1cccc(N(C(=O)Cc2cccs2)C(C(=O)NC2CCCC2)c2ccsc2)c1 (configuration not stated),0.969%,
Cn1nnnc1SCCCNCc1cccc(OCc2ccc(Cl)cc2)c1,5.77%,
CCOC(=O)CSC1=Nc2ccccc2C2=NC(CCC(=O)NCc3ccc(F)cc3)C(=O)N12 (configuration not stated),2.71%,
COc1cc(SC)ccc1C(=O)Nc1nc(C)cs1,,0.0757 µM (active)

Compound,"activity change, negative = inhibition",Potency
N#Cc1ccc(OCc2nnc(-c3ccc([N+](=O)[O-])cc3)o2)cc1,1.84%,
CNC(=O)c1csc(Cc2c(Cl)sc3ccc(Cl)cc23)n1,-1.07%,
CC(=O)c1cc(-c2ccccc2)[nH]c1N1CCCC1,-0.486%,
Cc1ccc2sc(N(Cc3cccnc3)C(=O)C3COc4ccccc4O3)nc2c1C (configuration not stated),5.08%,
CCCc1cc(C(=O)Nc2ccc(C(=O)OC)cc2)cs1,-14.7%,
CCN(CC(=O)Nc1ccccc1OC)C(=O)CC1CC2CCC1C2 (configuration not stated),-0.227%,
COc1ccc(N2CCN(Cc3nc4c(c(=O)[nH]c(=O)n4C)n3Cc3ccc(Cl)cc3)CC2)cc1,-1.19%,
O=S(=O)(c1ccc(C2CCCCC2)cc1)N1CCN(c2ccc(Cl)c(Cl)c2)CC1,-0.965%,
Cc1ccc(C(=O)Nc2c(C(=O)NC(C)(C)C)oc3ccccc23)cc1,2.44%,
CC1CCCCC1NC(=O)NC(=O)COC(=O)C1=NN(c2ccccc2)C(=O)CC1 (configuration not stated),5.26%,
COc1ccc(-c2c(-c3cc(OC)cc(OC)c3)n(C)c3ccc(-c4ccn[nH]4)cc23)cc1,-0.353%,
CCOc1cc(C(=O)NCCc2csc3nc(-c4ccc(C)cc4)nn23)cc(OCC)c1OCC,6.07%,
CCN(c1ncnc2c1cnn2-c1ccc(C)cc1)C1CCCCC1,,2.13 µM (active)
CCCc1nc2ccccc2c(=O)n1NC(=O)c1c(O)c2ccccc2[nH]c1=O,-1.3%,
O=C(CC(=O)N/N=C\c1ccc(F)cc1)NCCc1ccccc1,-1.3%,
Cc1cc(NS(=O)(=O)c2ccc(NC(=O)c3cccnc3)cc2)nc(C)n1,-0.527%,
CCOC(=O)C1CCCN(C(=O)c2ccc3c(c2)sc2nc(-c4ccc(CC)cc4)cn23)C1 (configuration not stated),-6.78%,
Cc1cccc(-c2nc(SCC(=O)Nc3cc(C)on3)c3c(=O)n(C)c(=O)n(C)c3n2)c1,-3.67%,
CCC(=O)Nc1ccc(C)cc1-c1nc2ccccc2n(Cc2ccccc2)c1=O,-1.05%,
Cc1ccc(CCNC(=O)c2ccc3c(c2)N(Cc2cc(C)ccc2C)C(=O)c2ccccc2S3=O)cc1 (configuration not stated),1.69%,
O=C(CSCc1cnn(-c2ccccc2)c1-n1cccc1)NCc1ccc(Cl)cc1,-4.45%,
C=C(C)CNc1cc(S(=O)(=O)N2CCOCC2)ccc1Oc1ccccc1,-9.91%,
CCN(C(=O)COc1cccnc1[N+](=O)[O-])C1CCS(=O)(=O)C1 (configuration not stated),5.49%,
CC(C)NC(=O)C1CCC(Cn2c(=O)c3sccc3n(Cc3ccc(F)cc3)c2=O)CC1 (configuration not stated),-0.0077%,
CN(C)c1ccc(NC(=S)N(CCc2ccccc2)C2CC(=O)N(c3c(Cl)cccc3Cl)C2=O)cc1 (configuration not stated),-2.16%,
COC(=O)c1ccc(CNC(=O)c2ccc3oc(C(C)C)nc3c2)cc1,,13.5 µM (active)
